Measured values published in PubChem BioAssay (Tox21).
Inconclusive results are not listed. The source made the active and inactive calls. Unless noted, calls follow the shape of the dose curve; as a rule, active = well fitted curve in the direction sought with a large enough effect in the repeat runs; inconclusive = weak or mixed curves; inactive = no such curve, though single readings can be large; an effect the other way counts as inactive or inconclusive.

How the values were obtained:
[1] = qHTS assay to identify small molecule antagonists of the estrogen related receptor (ERR) signaling pathway from Tox21 library - cell viability counter screen (AID 1224834); also: nearly all actives have a fitted effect of over 30% in size
How it was run: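 Multiplexed viability counter screen in ERR cells: 17.5 h compound exposure at 37 C, CellTiter-Fluor added, 30 min at 37 C/5% CO2, fluorescence read.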

[2] = target: Luciferin 4-monooxygenase (Photinus pyralis) (UniProt P08659); test: qHTS assay to identify small molecule inhibitors of firefly luciferase (AID 1224835); also: nearly all actives have a fitted effect of over 25% in size
Sequence of Luciferin 4-monooxygenase (Photinus pyralis) (P08659 whole entry, looked up): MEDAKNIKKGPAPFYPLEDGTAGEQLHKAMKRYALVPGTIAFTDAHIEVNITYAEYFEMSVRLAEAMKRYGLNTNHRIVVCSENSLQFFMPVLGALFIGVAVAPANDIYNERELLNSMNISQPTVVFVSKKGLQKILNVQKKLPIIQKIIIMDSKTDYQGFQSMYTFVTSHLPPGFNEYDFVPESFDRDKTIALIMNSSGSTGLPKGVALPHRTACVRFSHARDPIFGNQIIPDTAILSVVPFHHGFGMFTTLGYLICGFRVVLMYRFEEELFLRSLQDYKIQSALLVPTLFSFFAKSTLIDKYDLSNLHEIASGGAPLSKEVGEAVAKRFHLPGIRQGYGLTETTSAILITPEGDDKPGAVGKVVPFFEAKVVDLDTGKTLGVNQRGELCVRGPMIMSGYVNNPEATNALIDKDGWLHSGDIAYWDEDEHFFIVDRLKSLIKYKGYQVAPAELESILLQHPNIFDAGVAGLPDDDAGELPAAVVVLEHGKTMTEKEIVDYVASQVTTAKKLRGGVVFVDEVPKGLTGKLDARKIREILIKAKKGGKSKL
How it was run: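 Inhibition of purified Photinus luciferase is measured by luminescence. Substrate levels (D-luciferin, ATP) sit at their KM values. Each compound is tested in a concentration series.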

[3] = qHTS assay to identify small molecule agonists of the constitutive androstane receptor (CAR) signaling pathway - cell viability counter screen (AID 1224836); also: nearly all actives have a fitted effect of over 45% in size
How it was run: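 HepG2 cells stably carrying hCAR and a CYP2B6-2.2kb reporter were plated 4 h, then given compounds at 15 concentrations plus PK11195 (final 0.75 uM). After 23 h at 37 C, viability was read by CellTiter-Fluor fluorescence.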

[4] = qHTS assay to identify small molecule antagonists of the constitutive androstane receptor (CAR) signaling pathway - cell viability counter screen (AID 1224837); also: nearly all actives have a fitted effect of over 45% in size
How it was run: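 Read-out: CellTiter-Fluor fluorescence after 23 hr at 37 C/5% CO2. Cells: HepG2 double-stable for hCAR and CYP2B6-2.2kb. Compounds tested at 15 concentrations in the presence of CITCO, final concentration 50 nM.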

[5] = target: Nuclear receptor subfamily 1 group I member 3 (Homo sapiens) (UniProt Q14994); test: qHTS assay to identify small molecule antagonists of the constitutive androstane receptor (CAR) signaling pathway (AID 1224838); also: nearly all actives have a fitted effect of over 40% in size
Sequence of Nuclear receptor subfamily 1 group I member 3 (Homo sapiens) (Q14994 whole entry, looked up): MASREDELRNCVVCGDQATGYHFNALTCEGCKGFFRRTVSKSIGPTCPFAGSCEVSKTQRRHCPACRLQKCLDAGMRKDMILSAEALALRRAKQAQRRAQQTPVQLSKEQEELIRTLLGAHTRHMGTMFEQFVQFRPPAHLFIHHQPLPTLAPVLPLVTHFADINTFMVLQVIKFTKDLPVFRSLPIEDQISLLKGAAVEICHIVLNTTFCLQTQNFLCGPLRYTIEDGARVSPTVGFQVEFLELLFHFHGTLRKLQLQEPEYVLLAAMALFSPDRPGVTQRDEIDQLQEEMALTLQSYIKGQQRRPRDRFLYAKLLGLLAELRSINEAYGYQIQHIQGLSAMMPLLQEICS
How it was run: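 Read-out: ONE-Glo luciferase luminescence after 30 min at room temperature. HepG2-CYP2B6-hCAR double-stable cells, compounds in 15-point titration plus 50 nM CITCO final, 24 h at 37 C/5% CO2.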

[6] = target: Nuclear receptor subfamily 1 group I member 3 (Homo sapiens) (UniProt Q14994); test: qHTS assay to identify small molecule agonists of the constitutive androstane receptor (CAR) signaling pathway (AID 1224839);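 also: HepG2 cells stably carrying human CAR and a CYP2B6 luciferase reporter; nearly all actives have a fitted effect of over 15% in size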
How it was run: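 HepG2 cells stably expressing hCAR and a CYP2B6-2.2kb luciferase reporter were treated with compounds at 15 concentrations plus 0.75 uM PK11195 (final) for 24 h at 37 C; luminescence was read after ONE-Glo addition.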

[7] = qHTS assay to identify small molecule antagonists of the estrogen related receptor signaling pathway with the pleiotropic PPARgamma coactivator (PGC) from Tox21 10K library (AID 1224841; call rule not given here; also: actives are mostly falling curves and most rising ones were filed inactive; nearly all actives have a fitted effect of over 50% in size)
How it was run: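 Luminescence read-out (One-Glo luciferase reagent, 30 min at room temperature) from PGC/ERR cells exposed to DMSO-dissolved test compounds for 18 h at 37 C; cells, 2,000 per well, had been preincubated 6 h before compound transfer.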

[8] = qHTS assay to identify small molecule agonists of the estrogen related receptor signaling pathway with the pleiotropic PPARgamma coactivator (PGC) from Tox21 10K library (AID 1224842); also: nearly all actives have a fitted effect of over 15% in size
How it was run: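 Luminescence from One-Glo (30 min, room temperature) measured after PGC/ERR cells had 18 h at 37 C with pinned compound (23 nL in DMSO). Cells had been seeded at 2,000 per well and pre-incubated 6 h.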

[9] = qHTS assay to identify small molecule agonists of the hypoxia (HIF-1) signaling pathway - cell viability counter screen (AID 1224844; calls by dose curve; also: nearly all actives have a fitted effect of over 50% in size)
How it was run: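 CellTiter-Glo luminescence read-out, 30 min RT, taken in the same wells as the beta-lactamase HRE reporter assay; HRE-bla ME-180 cells, 0.5% dialyzed FBS, 17 hr compound treatment at 37C, 5% CO2.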

[10] = qHTS assay to identify small molecule agonists of H2AX (AID 1224845; active = well fitted activation curve with a large enough effect in the signal ratio in the repeat runs, not every such curve was filed as active; the % refers to the signal ratio)
How it was run: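 Phospho-H2AX Ser139 measured by HTRF (ex 320 nm; em 665 and 620 nm) after 24 hr antibody incubation. Compounds, 15 concentrations, 0.76% DMSO, were applied to CHO-K1 cells for 3hr at 37C before lysis.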

[11] = qHTS assay to identify small molecule agonists of the hypoxia (HIF-1) signaling pathway (AID 1224846; active = well fitted activation curve with a large enough effect in the signal ratio in the repeat runs, not every such curve was filed as active; the % refers to the signal ratio)
How it was run: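 Beta-lactamase FRET read-out (CCF4-AM substrate) from ME-180 cells carrying an HRE-driven bla reporter, after 17 hrs compound exposure at 37C/5% CO2. Cells were seeded at 2,000 per well in 0.5% dialyzed FBS medium and preincubated 5 hrs.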

[12] = qHTS assay to identify small molecule agonists of H2AX - cell viability counter screen (AID 1224847; calls by dose curve; also: top concentration of the series differs between compounds; nearly all actives have a fitted effect of over 30% in size)
How it was run: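 Wild-type CHO-K1 cells (10% FBS medium) were plated overnight at 37C, exposed to compounds at 15 concentrations for 3 hr at 37C (0.76% DMSO final), and viability was read as CellTiter-Glo luminescence after 30 min at room temperature.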

[13] = qHTS assay to identify small molecule antagonists of the estrogen related receptor (ERR) signaling pathway from Tox21 library (AID 1224848); also: nearly all actives have a fitted effect of over 50% in size
How it was run: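 ERR cell line, 2,000 cells/well. 6 h settle, then compound (DMSO) added; 18 h at 37 C; ONE-Glo luminescence after 30 min RT.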

[14] = qHTS RealTime-Glo MT Cell Viability Assay in HepG2 cells - 24 hour (AID 1224867); also: nearly all actives have a fitted effect of over 50% in size
How it was run: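 Compound treatment began 5 h after plating HepG2 cells (600/well) with NanoLuc luciferase and prosubstrate. Plates stayed at 37 C for 40 h; luminescence was captured at six time points, 0 h through 40 h.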

[15] = qHTS RealTime-Glo MT Cell Viability Assay in HEK293 cells - 32 hour (AID 1224868)
How it was run: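 Quantitative high-throughput screen of the Tox21 10K library in HEK293: cells and RealTime-Glo reagents plated together, compound added at 5 h, luminescence monitored through 40 h at 37 C.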

[16] = A CellTox Green Cytotoxicity Assay to monitor cytotoxicity in HEK293 cells - 0 hour (AID 1224869); also: nearly all actives have a fitted effect of over 50% in size
How it was run: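 Read-out: fluorescence of a cell-impermeant cyanine dye staining DNA of dead cells, proportional to cytotoxicity. HEK293, 600 cells/well with reagent, compound (23 nL DMSO) added after 5 h; reads at 0, 8, 16, 24, 32, 40 h.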

[17] = qHTS RealTime-Glo MT Cell Viability Assay in HepG2 cells - 40 hour (AID 1224870); also: nearly all actives have a fitted effect of over 50% in size
How it was run: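 Real-time viability: cells seeded at 600 per well together with NanoLuc and cell-permeant prosubstrate, compounds added after 5 h incubation. Luminescence tracked at 0, 8, 16, 24, 32 and 40 h of exposure.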

[18] = qHTS assay to identify small molecule antagonists of the estrogen related receptor signaling pathway with the pleiotropic PPARgamma coactivator (PGC) from Tox21 10K library - cell viability counter screen (AID 1224840; active = well fitted cell-killing curve with a large enough effect in the repeat runs, not every such curve was filed as active; also: nearly all actives have a fitted effect of over 40% in size)
How it was run: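 Fluorescence read-out of CellTiter-Fluor viability reagent, added after cells had been exposed to compound in DMSO for 17.5 h at 37 C; 30 min development at 37 C/5% CO2. Cells: PGC/ERR line, 2,000/well.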

[19] = target: Thyrotropin receptor (Homo sapiens) (UniProt P16473); test: qHTS assay to identify small molecule agonists of the thyroid stimulating hormone receptor (TSHR) signaling pathway (AID 1224843; calls by dose curve; also: nearly all actives have a fitted effect of over 45% in size)
Sequence of Thyrotropin receptor (Homo sapiens) (P16473 whole entry, looked up): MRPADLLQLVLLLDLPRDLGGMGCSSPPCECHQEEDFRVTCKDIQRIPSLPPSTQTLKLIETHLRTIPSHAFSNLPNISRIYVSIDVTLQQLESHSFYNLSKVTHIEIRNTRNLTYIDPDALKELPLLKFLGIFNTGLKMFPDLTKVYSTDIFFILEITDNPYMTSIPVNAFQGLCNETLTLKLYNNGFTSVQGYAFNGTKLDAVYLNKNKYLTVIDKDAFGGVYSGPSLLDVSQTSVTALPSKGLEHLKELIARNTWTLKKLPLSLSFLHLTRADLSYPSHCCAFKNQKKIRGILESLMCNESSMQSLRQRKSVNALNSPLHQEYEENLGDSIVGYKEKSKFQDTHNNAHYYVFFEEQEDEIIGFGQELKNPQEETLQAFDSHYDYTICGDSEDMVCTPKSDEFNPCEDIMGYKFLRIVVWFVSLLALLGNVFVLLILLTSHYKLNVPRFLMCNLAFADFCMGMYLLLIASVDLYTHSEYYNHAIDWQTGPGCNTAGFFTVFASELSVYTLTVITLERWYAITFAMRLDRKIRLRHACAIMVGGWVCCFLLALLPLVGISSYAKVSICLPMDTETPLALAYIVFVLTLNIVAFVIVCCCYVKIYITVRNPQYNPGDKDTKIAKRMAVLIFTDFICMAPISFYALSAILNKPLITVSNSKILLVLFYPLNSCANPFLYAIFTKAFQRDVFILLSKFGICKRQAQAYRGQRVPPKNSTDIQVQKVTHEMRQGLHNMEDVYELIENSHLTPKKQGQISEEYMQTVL
How it was run: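 A cell-based cAMP HTRF format was run in TSHR-transfected HEK293 cells, 800 per well. Treatment: 30 min, room temperature. Detection: 1 h with labelled cAMP and anti-cAMP cryptate. Concentration-response over 15 points, three replicates.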

[20] = qHTS assay to identify small molecule agonists of the estrogen related receptor (ERR) signaling pathway from Tox21 library (AID 1224849; calls by dose curve; also: nearly all actives have a fitted effect of over 15% in size); details: ERR reporter cell line, ONE-Glo luciferase, 18 h; at 92.4 µM (top of the series) unless noted
How it was run: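 Luminescence readout (ONE-Glo, 30 min RT) after 18 h compound exposure at 37 C of NTP-supplied ERR reporter cells; cells were plated 6 h before compound addition by pin tool.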
% is scaled to controls: 0 for no effect and ±100 for the full control effect.

NC(CSCC(=O)O)C(=O)O (configuration not stated)
inactive: Potency [1] | Potency [2] | Potency [3] | Potency [4] | Potency [5] | Potency [6] | Potency [7] | outcome [8] | Potency [9] | outcome [10] | outcome [11] | Potency [12] | Potency [13] | Potency [14] | Potency [15] | Potency [16] | Potency [17]

CC(C(=O)O)c1ccc(CC2CCCC2=O)cc1 (configuration not stated)
inactive: Potency [1] | Potency [2] | Potency [3] | Potency [4] | Potency [5] | Potency [6] | Potency [18] | Potency [9] | outcome [10] | Potency [12] | Potency [14] | Potency [15] | Potency [17]

CCCN(CCC)CCc1cccc2c1CC(=O)N2
inactive: Potency [1] | Potency [2] | Potency [3] | Potency [4] | Potency [5] | Potency [6] | Potency [19] | Potency [9] | outcome [10] | Potency [12] | Potency [14] | Potency [15] | Potency [17]

CN1N=C(C(N)=O)CCC1=O
inactive: Potency [1] | Potency [2] | Potency [3] | Potency [4] | Potency [5] | Potency [6] | Potency [7] | outcome [8] | Potency [9] | outcome [10] | outcome [11] | Potency [12] | Potency [13] | Potency [14] | Potency [15] | Potency [17]

Cc1nc2c([nH]1)c(=O)n(C)c(=O)n2Cc1ccco1
inactive: Potency [1] | Potency [2] | Potency [3] | Potency [4] | Potency [5] | Potency [6] | Potency [18] | Potency [9] | outcome [10] | outcome [11] | Potency [12] | Potency [14] | Potency [15]

CC(C[N+](C)(C)C)OC(N)=O (configuration not stated)
inactive: Potency [1] | Potency [2] | Potency [3] | Potency [4] | Potency [5] | Potency [6] | Potency [7] | outcome [8] | Potency [9] | outcome [10] | Potency [12] | Potency [13] | activity change, positive = activation [20] 3.25% [at 42.5 µM] | Potency [14] | Potency [15] | Potency [16] | Potency [17]

Nc1ccc(S(=O)(=O)Nc2ccnn2-c2ccccc2)cc1
inactive: viability change, negative = cytotoxic [1] -1.42% [at 19 µM] | activity change, negative = inhibition [2] 8.37% [at 23.6 µM] | viability change, negative = cytotoxic [3] 4.16% [at 19 µM] | activity change, negative = cytotoxicity [4] 3.82% [at 19 µM] | activity, negative = inhibition [5] 0.346% [at 19 µM] | activation [6] -2.19% [at 19 µM] | viability change, negative = cytotoxic [18] 2.18% [at 19 µM] | Potency [19] | activity change, negative = cytotoxicity [9] -2.16% [at 15.8 µM] | outcome [10] | Potency [12] | activity change, negative = cytotoxicity [14] 1% [at 15.8 µM] | activity change, negative = cytotoxic [15] 5.86% [at 15.8 µM] | cytotoxicity [16] 1.17% [at 15.8 µM] | activity change, negative = cytotoxic [17] 0.768% [at 15.8 µM]

Cc1c(NC(C)C)c(=O)n(-c2ccccc2)n1C
inactive: Potency [1] | Potency [2] | Potency [3] | Potency [4] | Potency [5] | Potency [6] | Potency [7] | outcome [8] | Potency [19] | Potency [9] | outcome [10] | Potency [12] | Potency [13] | activity change, positive = activation [20] 0.236% [at 42.5 µM] | Potency [14] | Potency [15] | Potency [17]

CCn1nc(C(=O)O)c(=O)c2cc3c(cc21)OCO3
inactive: Potency [1] | Potency [2] | Potency [3] | Potency [4] | Potency [5] | Potency [18] | Potency [7] | outcome [8] | Potency [19] | Potency [9] | outcome [10] | Potency [12] | Potency [13] | Potency [14] | Potency [15] | Potency [17]

Nc1nc2c(ncn2COC(CO)CO)c(=O)[nH]1
inactive: Potency [1] | Potency [2] | Potency [3] | Potency [4] | Potency [5] | Potency [6] | Potency [19] | Potency [9] | outcome [10] | Potency [12]

COc1c(N2C[C@@H]3CCCN[C@@H]3C2)c(F)cc2c(=O)c(C(=O)O)cn(C3CC3)c12
inactive: Potency [1] | Potency [2] | Potency [3] | Potency [4] | Potency [5] | Potency [18] | Potency [7] | outcome [8] | Potency [19] | Potency [9] | outcome [10] | outcome [11] | Potency [12] | Potency [13] | Potency [14] | Potency [15] | Potency [16] | Potency [17]

CC1(C)CO[C@@H](CC(=O)O)CN1
inactive: Potency [1] | Potency [2] | Potency [3] | Potency [4] | Potency [5] | Potency [18] | Potency [7] | outcome [8] | Potency [19] | Potency [9] | outcome [10] | Potency [12] | Potency [13] | Potency [14] | Potency [15] | Potency [16] | Potency [17]
